# Assay results as given in publication PMC5540273 (PLoS ONE, 2017).
# Where two headings read alike, the source gives them in different places.
# Key:
# [1] = tested on: TAOK3; settings: concentration: 1 μM, replicates: in singlicate; n = 1
# [2] = tested on: TBK1; settings: concentration: 1 μM, replicates: in singlicate; n = 1
# [3] = tested on: TEC; settings: concentration: 1 μM, replicates: in singlicate; n = 1
# [4] = tested on: TESK1; settings: concentration: 1 μM, replicates: in singlicate; n = 1
# [5] = tested on: TGFBR1; settings: n = 1
# [6] = tested on: TGFBR2; settings: concentration: 1 μM, replicates: in singlicate; n = 1
# [7] = tested on: TIE1; settings: concentration: 1 μM, replicates: in singlicate; n = 1
# [8] = tested on: T1, TIE2; settings: concentration: 1 μM, replicates: in singlicate; n = 1
# T1 construct: gene TEK
# [9] = tested on: TLK1; settings: concentration: 1 μM, replicates: in singlicate; n = 1
# [10] = tested on: TLK2; settings: concentration: 1 μM, replicates: in singlicate; n = 1
# [11] = concentration: 1 μM, replicates: in singlicate
# 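Further: KINOMEscan kinase panel screen.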
structure (smiles),measurement,setting,value
Cc1cccc(-c2nc(C)cc(Nc3ccncc3)n2)n1 [GSK257997],%Inh,[1],0%
same,%Inh,[2],15%
same,%Inh,[3],0%
same,%Inh,[4],15%
same,%Inh,[5]; 1 µM,100%
same,%Inh,[6],4%
same,%Inh,[7],0%
same,%Inh,[8],8%
same,%Inh,[9],8%
same,%Inh,[10],0%
COc1ccc(Nc2nccc(NCCNC(=O)Nc3ccccc3F)n2)cc1 [GSK1379901],%Inh,[1],0%
same,%Inh,[2],21%
same,%Inh,[3],12%
same,%Inh,[4],44%
same,%Inh,[5]; [11],3%
same,%Inh,[6],0%
same,%Inh,[7],0%
same,%Inh,[8],0%
same,%Inh,[9],0%
same,%Inh,[10],0%
Cc1nnc(-c2ccc3occ(-c4ccc(S(C)=O)cc4)c3c2)[nH]1 (stereo not drawn),%Inh,[1],0%
same,%Inh,[2],0%
same,%Inh,[3],13%
same,%Inh,[4],2%
same,%Inh,[5]; [11],10%
same,%Inh,[6],0%
same,%Inh,[7],0%
same,%Inh,[8],5%
same,%Inh,[9],14%
same,%Inh,[10],0%
COc1cc(Nc2nccc(N3CCC(NC(=O)Nc4cc(C)ccc4C)C3)n2)cc(OC)c1OC (stereo not drawn) [GSK1379762],%Inh,[1],0%
same,%Inh,[2],18%
same,%Inh,[3],14%
same,%Inh,[4],0%
same,%Inh,[5]; [11],8%
same,%Inh,[6],0%
same,%Inh,[7],49%
same,%Inh,[8],2%
same,%Inh,[9],0%
same,%Inh,[10],0%
CN(C)CCN(C)C(=O)c1cc(-c2ccncc2)c(-c2ccc(Cl)c(O)c2)o1.Cl.Cl [SB-710397],%Inh,[1],0%
same,%Inh,[2],0%
same,%Inh,[3],6%
same,%Inh,[4],43%
same,%Inh,[5]; [11],0%
same,%Inh,[6],72%
same,%Inh,[7],7%
same,%Inh,[8],0%
same,%Inh,[9],0%
same,%Inh,[10],0%
O=S(=O)(c1ccc(-c2ccnc3[nH]ccc23)cc1)N1CCCC1 [GSK846226],%Inh,[1],0%
same,%Inh,[2],33%
same,%Inh,[3],4%
same,%Inh,[4],9%
same,%Inh,[5]; [11],0%
same,%Inh,[6],0%
same,%Inh,[7],0%
same,%Inh,[8],0%
same,%Inh,[9],24%
same,%Inh,[10],19%
Cc1csc(-c2nc(Nc3ccncc3)c3ccccc3n2)n1 [GW869640],%Inh,[1],29%
same,%Inh,[2],37%
same,%Inh,[3],9%
same,%Inh,[4],13%
same,%Inh,[6],88%
same,%Inh,[7],36%
same,%Inh,[8],21%
same,%Inh,[9],0%
same,%Inh,[10],1%
C[C@@H]1CCCCN1c1cc(-c2ccc3c(N)n[nH]c3c2)nc(N)n1 [GSK2258759],%Inh,[1],0%
same,%Inh,[2],24%
same,%Inh,[3],0%
same,%Inh,[4],0%
same,%Inh,[6],0%
same,%Inh,[7],0%
same,%Inh,[8],0%
same,%Inh,[9],23%
same,%Inh,[10],4%
Cc1cccc(-c2nc(Nc3cccc(C(N)=O)c3)c3ccccc3n2)n1 [GW876019],%Inh,[1],0%
same,%Inh,[2],40%
same,%Inh,[3],2%
same,%Inh,[4],0%
same,%Inh,[6],15%
same,%Inh,[7],0%
same,%Inh,[8],41%
same,%Inh,[9],0%
same,%Inh,[10],4%
Cn1cncc1-c1ccc2ncnc(Nc3ccc(OCc4ccccc4)cc3)c2c1 [GW320571],%Inh,[1],0%
same,%Inh,[2],0%
same,%Inh,[3],6%
same,%Inh,[4],11%
same,%Inh,[5]; [11],5%
same,%Inh,[6],29%
same,%Inh,[7],30%
same,%Inh,[8],0%
same,%Inh,[9],4%
same,%Inh,[10],0%
COc1ccc2nc(-c3cccc(C)n3)nc(Nc3ccncc3)c2c1 [GSK204919],%Inh,[1],0%
same,%Inh,[2],3%
same,%Inh,[3],8%
same,%Inh,[4],26%
same,%Inh,[6],10%
same,%Inh,[7],9%
same,%Inh,[8],0%
same,%Inh,[9],0%
same,%Inh,[10],0%
COc1ccc(CNC(=O)NC2CCN(c3ccnc(Nc4cc(OC)c(OC)c(OC)c4)n3)C2)cc1 (stereo not drawn) [GSK1379748],%Inh,[1],0%
same,%Inh,[2],15%
same,%Inh,[3],0%
same,%Inh,[4],2%
same,%Inh,[5]; [11],0%
same,%Inh,[6],0%
same,%Inh,[7],20%
same,%Inh,[8],0%
same,%Inh,[9],9%
same,%Inh,[10],0%
O=c1cc(N2CCOCC2)nc2n(Cc3cccc(Cl)c3Cl)ccn12 [GSK2286295],%Inh,[1],0%
same,%Inh,[2],19%
same,%Inh,[3],0%
same,%Inh,[4],1%
same,%Inh,[5]; [11],0%
same,%Inh,[6],0%
same,%Inh,[7],0%
same,%Inh,[8],0%
same,%Inh,[9],0%
same,%Inh,[10],0%
O=C(Nc1n[nH]c2nc(-c3nccs3)c(Br)cc12)C1CC1 [SB-742251],%Inh,[1],0%
same,%Inh,[2],0%
same,%Inh,[3],14%
same,%Inh,[4],36%
same,%Inh,[5]; [11],15%
same,%Inh,[6],0%
same,%Inh,[7],0%
same,%Inh,[8],8%
same,%Inh,[9],0%
same,%Inh,[10],0%
COc1cccc(NC(=O)NC2CCN(c3ccnc(Nc4ccc(F)cc4)n3)C2)c1 (stereo not drawn) [GSK1379721],%Inh,[1],2%
same,%Inh,[2],16%
same,%Inh,[3],0%
same,%Inh,[4],32%
same,%Inh,[5]; [11],15%
same,%Inh,[6],0%
same,%Inh,[7],0%
same,%Inh,[8],0%
same,%Inh,[9],6%
same,%Inh,[10],4%
COc1cc2ncnc(Nc3ccc4nc(-c5ccccc5)[nH]c4c3)c2cc1OC.Cl [GW282450],%Inh,[1],0%
same,%Inh,[2],12%
same,%Inh,[3],0%
same,%Inh,[4],20%
same,%Inh,[5]; [11],0%
same,%Inh,[6],0%
same,%Inh,[7],1%
same,%Inh,[8],0%
same,%Inh,[9],0%
same,%Inh,[10],0%
CC(=O)Nc1nc2cnc(Nc3cc(NC(=O)c4cccc(CCC#N)c4)ccc3C)nc2s1,%Inh,[1],0%
same,%Inh,[2],24%
same,%Inh,[3],10%
same,%Inh,[4],0%
same,%Inh,[5]; [11],0%
same,%Inh,[6],0%
same,%Inh,[7],0%
same,%Inh,[8],0%
same,%Inh,[9],0%
same,%Inh,[10],7%
Cc1cccc(-c2nc(Nc3ccncc3)c3ccccc3n2)n1 [GW855857],%Inh,[1],0%
same,%Inh,[2],41%
same,%Inh,[3],10%
same,%Inh,[4],14%
same,%Inh,[6],95.7%
same,%Inh,[7],20%
same,%Inh,[8],27%
same,%Inh,[9],0%
same,%Inh,[10],0%
Clc1cc(Cl)cc(Nc2ccnc(Nc3cc(Cl)cc(Cl)c3)n2)c1 [GSK175726],%Inh,[1],0%
same,%Inh,[2],28%
same,%Inh,[3],0%
same,%Inh,[4],20%
same,%Inh,[5]; [11],0%
same,%Inh,[6],7%
same,%Inh,[7],0%
same,%Inh,[8],0%
same,%Inh,[9],25%
same,%Inh,[10],3%
Cc1c(O)cccc1Nc1ccnc2ccc(C(F)(F)F)cc12.Cl [GW466413],%Inh,[1],0%
same,%Inh,[2],0%
same,%Inh,[3],0%
same,%Inh,[4],10%
same,%Inh,[5]; [11],2%
same,%Inh,[6],8%
same,%Inh,[7],12%
same,%Inh,[8],0%
same,%Inh,[9],14%
same,%Inh,[10],0%
